The list is not random: actives were taken first. Their share in the collection is about 6%.
D3 ag = qHTS of D3 Dopamine Receptor Agonist: qHTS | D(3) dopamine receptor (Homo sapiens), P35462 | D3R DiscoveRx beta-arrestin cells, luminescence, 90 min | max activation, % | 410,000 tested, 0.58% active; in the data active means max activation above about 30%; further: 0% is about no effect
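Cells at 1500/well, incubated overnight, then treated with pinned compounds (dopamine as control) for 90 min at 37 degrees C. DiscoveRx reagent added for 30 - 60 minutes at room temperature; luminescence read.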
D1 ag = Allosteric Agonists of the Human D1 Dopamine Receptor: qHTS; D(1A) dopamine receptor (Homo sapiens), P21728; HEK293 T-REx D1 cells, calcium flux, agonist mode; activation, % at 2 µM; 360,000 tested, 1% active; AID 504660, 2011; in the data active means activation above about 30%; further: 0% is about no effect
Target sequence (P21728 whole entry, looked up): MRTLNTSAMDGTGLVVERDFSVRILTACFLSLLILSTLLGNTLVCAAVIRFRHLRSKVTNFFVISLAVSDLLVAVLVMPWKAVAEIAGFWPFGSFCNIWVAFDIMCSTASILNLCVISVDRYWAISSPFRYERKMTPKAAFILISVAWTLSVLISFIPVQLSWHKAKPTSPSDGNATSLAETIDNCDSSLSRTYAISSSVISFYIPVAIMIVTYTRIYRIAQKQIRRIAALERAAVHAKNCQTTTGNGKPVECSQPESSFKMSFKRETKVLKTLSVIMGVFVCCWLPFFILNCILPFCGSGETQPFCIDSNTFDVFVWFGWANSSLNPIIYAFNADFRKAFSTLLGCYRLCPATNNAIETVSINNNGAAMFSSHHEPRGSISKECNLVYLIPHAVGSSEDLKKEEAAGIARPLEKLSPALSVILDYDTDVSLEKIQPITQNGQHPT
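Tetracycline-induced HEK293 TREx D1 cells, force-coupled to calcium signalling, were dye-loaded with a no-wash calcium kit. Compound was pin-added after a 10 s baseline. Fluorescence was read kinetically at 1 cycle/s for 180 s, with calcium rises flagged as agonism.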
D1 antag = Antagonist of Human D 1 Dopamine Receptor: qHTS | activity change, negative = inhibition, % at 10 µM | 360,000 tested, 3.2% active | HEK293 TREx D1 cells, calcium flux, dopamine EC80; stronger effect = lower value; in the data active means activity change below about -30%; further: on the % scale 0 is the no-effect control and ±100 the full control effect
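Tetracycline-induced HEK293 T-REx cells with force-coupled D1 receptor were loaded with a no-wash calcium dye. Compound was added after a 10 s baseline and read kinetically for 180 s; EC80 dopamine was then added and calcium flux followed another 180 s.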
D1 potentiator = Potentiators of Human D1 Dopamine Receptor: qHTS | D(1A) dopamine receptor (Homo sapiens), P21728 | HEK293 TREx D1 cells, calcium flux, dopamine EC20 potentiation | potentiation, % at 10 µM | 360,000 tested, 0.036% active | AID 504651, 2011; in the data active means potentiation above about 30%; further: 0% is about no effect
D3 antag = qHTS of D3 Dopamine Receptor Antagonist: qHTS. D(3) dopamine receptor (Homo sapiens), P35462. D3R cells, DiscoveRx beta-arrestin luminescence, antagonist mode; stronger effect = lower value. max response, negative = inhibition, %. 360,000 tested, 2.5% active. AID 652054, 2013; in the data active means max response below about -50%; inconclusive means no clear call, values can overlap the other calls; further: on the % scale 0 is the no-effect control and ±100 the full control effect
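Cells plated overnight at 1500 cells/well, then exposed to library compounds with dopamine controls for 90 minutes at 37 degrees C. DiscoveRx reagent added for 30–60 minutes at room temperature; luminescence read, quantitative HTS format.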
An asterisk follows results filed as active; ? = inconclusive; nt = not tested or not shown; ! = not confirmed by another sample.

SMILES	D3 ag	D1 ag	D1 antag	D1 potentiator	D3 antag
Cc1cc(C(=O)N/N=C/c2cc([N+](=O)[O-])ccc2O)c2ccccc2n1	-10	1	7	-1	-65*
Cc1c(C(=O)OC2CCCC2)[nH]c2c1C(=O)CC(c1ccc(C(C)(C)C)cc1)C2 (stereo not drawn)	6	3	-31*	2	nt
CC(C)(C)c1cc(-c2nc(N)nc(N)n2)c(O)c(C(C)(C)C)c1	48*	2	32	-1	0
CCOC(=O)C1CCCN(C(=O)c2cccc(Cl)c2)CC1 (stereo not drawn)	-4	nt	nt	nt	-6
Cc1nc2ccc(NS(=O)(=O)c3ccc4c(c3)OCCO4)cc2s1	1	25	-31*	-3	18
CO[C@H](C(=O)[C@@H](O)[C@@H](C)O)C1Cc2cc3cc(O[C@H]4C[C@@H](O[C@H]5C[C@@H](O)[C@H](O)[C@@H](C)O5)[C@@H](O)[C@@H](C)O4)c(C)c(O)c3c(O)c2C(=O)[C@H]1O[C@H]1C[C@@H](O[C@H]2C[C@@H](O[C@H]3C[C@](C)(O)[C@H](O)[C@@H](C)O3)[C@H](O)[C@@H](C)O2)[C@H](O)[C@@H](C)O1 (stereo partly drawn)	2	nt	nt	nt	nt
COc1ccc(OC)c(CCNC(=O)CN2C(=O)COc3ccc(S(=O)(=O)N4CCOCC4)cc32)c1	-10	2	9	5	-17
O=C(CCS(=O)(=O)c1cc2c(cc1Cl)NC(=O)CO2)NCc1ccc(F)cc1	2	1	-35*	-6	18
Oc1ccc(F)c2cccnc12	-8	0	17	6	-15
C#CC(=O)CC1(CN(Cc2ccccc2)C(=O)OC(C)(C)C)CCCCC1	-5	nt	nt	nt	-23
O=C(Cc1noc2ccccc12)Nc1ccccn1	-1	0	8	-5	45
O=C(Nc1c(O)c2ccccc2oc1=O)c1ccccc1Cl	11	4	7	9	nt
Cc1cccc(C)c1NC(=O)Cn1nc(C)c2sc3ccccc3c2c1=O	-9	4	0	-2	nt
Cc1cc(C)c(S(=O)(=O)N2CCN(c3ccc([N+](=O)[O-])c(NCc4ccco4)c3)CC2)c(C)c1	-16	2	2	2	-24
CCOc1ccc(NS(=O)(=O)c2ccc(C(=O)NCC(c3ccco3)N(C)C)cc2)cc1 (stereo not drawn)	-8	70*	-13	4	1
Cc1ccc(C(=O)Nc2ccc(S(=O)(=O)N3CCOCC3)cc2)cc1	1	5	-6	2	-5
COc1cc(Cl)ccc1OCc1cc(C(=O)N2CCN(C)C(=O)[C@@H]2C)no1	-1	nt	nt	nt	-3
O=C(/C=C/c1ccccc1)N1CCN(CC(O)COc2ccccc2)CC1 (stereo not drawn)	-10	1	11	-3	-71*
CN(C1CCCCC1)S(=O)(=O)c1cn(C)c(=O)n(C)c1=O	-4	1	12	-2	-5
CC1CCN(c2nc3c(S(=O)(=O)c4cccc(Cl)c4)nnn3c3ccsc23)CC1	0	5	6	-3	nt
CCCCCNC(=O)C(c1ccncc1)n1c(=O)c(-c2cc3ccccc3[nH]2)nc2ccccc21 (stereo not drawn)	3	nt	nt	nt	20
COc1cccc(-c2cc(C(=O)NCc3ccccc3)no2)c1	-6	10	-10	0	nt
C=CCc1ccc(OCC(O)CN2CCN(c3ccccc3)CC2)c(OC)c1 (stereo not drawn)	38*	14	-31*	-11	?
O=C(N/N=C/c1ccc(-c2ccccc2[N+](=O)[O-])o1)c1cccnc1	-2	1	5	-3	-59*
Cc1[nH]nc2c1C1(CCOC1C)C(C#N)=C(N)O2 (stereo not drawn)	-1	3	-35*	-4	18
SMILES	D3 ag	D1 ag	D1 antag	D1 potentiator	D3 antag
O=c1[nH]c2ccccc2cc1-c1noc(-c2cccnc2)n1	48*	2	10	2	8
CCc1noc(C)c1C(=O)Oc1ccc(N(C)S(=O)(=O)c2ccccc2)cc1	5	36*	4	6	20
O=C(CCN1C(=O)COc2ccccc21)NCCCN1CCN(c2ccccc2F)CC1	-7	0	-40*	-5	-28
CC(C)CCNC(=O)C1(C)CCN1Cc1ccc2ccccc2c1 (stereo not drawn)	-4	nt	nt	nt	6
O=C(O)Cc1nnc(-c2cc3ccccc3[nH]2)s1	nt	0	-37*	9	nt
Cc1cccc(NC(=O)c2ccc3snnc3c2)c1	4	-2	4	-1	nt
CC1=NN(c2ccccc2)C(=O)C1	0	4	3	2	-12
COc1ccc(S(=O)Cc2ccc(C(=O)N3CCN(c4cccc(C)c4C)CC3)o2)cc1 (stereo not drawn)	45*!	11	-42*!	1	89
Cc1noc(C)c1COC(=O)c1ccccc1Sc1ccccc1C#N	4	14	-38*	-10	-18
COc1ccc([C@H]2C(C(=O)O)=C[C@@H](C(C)(C)C)N2S(=O)(=O)c2ccccc2)cc1	3	nt	nt	nt	0
CCc1ccc(-n2nc(CO)c(C(=O)NCc3ccccn3)n2)cc1	-3	0	-5	-3	nt
Cn1cc(C(=O)N2CCc3ccccc3C2)c(=O)c2cc(S(=O)(=O)N3CCOCC3)ccc21	7	-2	-6	0	5
COc1ccc(/C=C/c2ccccc2)cc1[C@H]1[C@@H]2C=CCC[C@@]2(C)C(=O)N1Cc1ccccc1	-34	3	7	4	-66*
CCOC(=O)c1c(NC(=O)c2ccc(S(=O)(=O)N(C)C3CCCCC3)cc2)sc2c1CCN(C(C)C)C2	-11	56*	19	-1	nt
COc1ccc(Br)c2c1-c1nc(NC(=O)c3ccccc3F)sc1C2	-12	1	22	2	nt
Cc1ccc(C)c(S(=O)(=O)Nc2ccc(C(=O)NCCCN3CCOCC3)cc2)c1	-7	2	11	5	-15
CCC(C)c1ccccc1OCCCCN1CCCC1 (stereo not drawn)	-27	6	2	-14	-72*
CN(CCNC(=O)c1ccc(CS(=O)(=O)c2ccc(Br)cc2)o1)CCc1ccccc1	-14	5	-15	-17	-55*
Cc1ccc(-c2csc(NCCn3c(-c4ccncc4)nc4ccccc43)n2)cc1	51*	1	-16	-6	120
CC(=O)Nc1ccc(NC(=O)c2cccc(Oc3ccccc3)c2)cc1	-16	2	1	-5	-51*
CC(=O)c1cc2c(cc1N/C(=N/S(=O)(=O)c1ccc(C)cc1)c1ccc(F)cc1)OCO2	-10	4	3	0	nt
CCOC(=O)c1c(/N=C/c2cccc([N+](=O)[O-])c2O)sc(C)c1C	-12	3	9	1	-102*
Cc1ccc(-n2c3nc(=O)[nH]c(=O)c-3cc3c(C)nn(-c4ccccc4)c32)cc1Cl	-1	4	-9	-2	nt
CCNC(=S)NNC(=O)c1cc(-c2cccc(OC)c2)nc2ccccc12	-1	2	-2	-3	7
O=C(NC1CCCC1)C(c1ccncc1)N(C(=O)Cc1cccs1)c1ccc(F)cc1 (stereo not drawn)	38*	2	-10	-8	11

Bioassay records from PubChem BioAssay.
